A selection: hits, their analogues and other compounds. The true share with any hit is near 2.5%.
Jurkat NFkB inh: inhibitors of the PMA/ionomycin-induced NF-kB reporter in Jurkat cells. AID 435003. PMA/ionomycin-induced NF-kB luciferase reporter, luminescence. inhibition, % at 4 µM. 330,000 compounds, 0.53% hits; in the data active = inhibition above about 50%
697 NFkB inh: inhibitors of the PMA/ionomycin-induced NF-kB reporter in 697 B cells | 697 B-cell NF-kB luciferase reporter, 16 h | inhibition, % at 4 µM | 330,000 compounds, 0.33% hits | AID 435022; in the data active = inhibition above about 35%
aSyn UTR inh: 5' untranslated region of α-synuclein, MLPCN primary screen; alpha-synuclein 5'UTR reporter, inhibitor activity; inhibition, % (tested at 7.5 µM); 300,000 compounds, 0.82% hits; AID 1813; in the data active = inhibition above about 60%;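 also: H4 neuroglioblastoma cells stably carrying SNCA 5'UTR luciferase fusion; 0% = DMSO wells and 100% = positive control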
KLF5 inh: suppresses KLF5 promoter-driven expression; inhibition, % at 5 µM; DLD-1 KLF5 promoter-luciferase reporter, luminescence; 290,000 compounds, 0.23% hits;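 active = inhibition above a per-plate limit of that plate's mean compound inhibition plus 3 SD, cut at about 60% in these data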;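 also: 0% = DMSO wells and 100% = LY294002 at 200 µM; higher means less KLF5 promoter-driven luciferase light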
ANO1 block: blocks the mouse calcium-activated chloride channel TMEM16A; AID 588511; 310,000 compounds, 1.2% hits; HEK293 TMEM16A/YFP iodide influx fluorescence, ionomycin; normalized B-score (activity score, 25-100; higher = stronger inhibition) at 10 µM; Q8BHY3;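 active = ratio plate-corrected score three or more library SD toward inhibition, starting fluorescence score within five deviations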;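 also: score derived from kinetic fluorescence span divided by baseline fluorescence per well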
Target sequence (Q8BHY3 whole entry, looked up): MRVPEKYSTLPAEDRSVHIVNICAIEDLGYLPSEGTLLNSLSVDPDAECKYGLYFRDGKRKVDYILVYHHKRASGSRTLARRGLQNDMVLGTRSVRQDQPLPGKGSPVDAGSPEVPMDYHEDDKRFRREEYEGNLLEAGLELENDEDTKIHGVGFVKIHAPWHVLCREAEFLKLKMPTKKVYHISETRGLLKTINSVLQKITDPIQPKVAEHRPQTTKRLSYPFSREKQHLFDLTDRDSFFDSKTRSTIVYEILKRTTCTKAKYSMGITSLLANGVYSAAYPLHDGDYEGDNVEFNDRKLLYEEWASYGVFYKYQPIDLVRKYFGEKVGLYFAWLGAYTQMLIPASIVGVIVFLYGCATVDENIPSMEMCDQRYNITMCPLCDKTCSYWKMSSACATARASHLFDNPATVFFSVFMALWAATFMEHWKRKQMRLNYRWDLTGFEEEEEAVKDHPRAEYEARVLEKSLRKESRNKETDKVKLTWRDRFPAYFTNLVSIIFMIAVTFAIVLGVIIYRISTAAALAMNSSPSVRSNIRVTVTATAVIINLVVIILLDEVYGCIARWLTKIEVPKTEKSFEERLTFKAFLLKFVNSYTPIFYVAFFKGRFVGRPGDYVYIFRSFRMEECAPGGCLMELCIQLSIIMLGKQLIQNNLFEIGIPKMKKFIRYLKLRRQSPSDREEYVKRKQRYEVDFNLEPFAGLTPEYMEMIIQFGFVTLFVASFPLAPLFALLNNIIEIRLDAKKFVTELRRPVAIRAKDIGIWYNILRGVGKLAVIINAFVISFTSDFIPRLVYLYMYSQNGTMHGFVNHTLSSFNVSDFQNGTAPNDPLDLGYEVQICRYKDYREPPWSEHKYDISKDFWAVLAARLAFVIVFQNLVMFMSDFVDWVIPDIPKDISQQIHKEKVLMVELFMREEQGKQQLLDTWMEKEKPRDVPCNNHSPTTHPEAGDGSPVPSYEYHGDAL
TMEM16A act: activates or potentiates the mouse TMEM16A chloride channel. HEK293 TMEM16A/YFP-H148Q/I152L, iodide quench fluorescence; stronger effect = lower value. B-score at 10 µM. 340,000 compounds, 0.3% hits. AID 623877;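 active = fluorescence-ratio B-score plate-corrected deviation score at least 3 library SD below zero, with starting fluorescence score within 5 deviations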;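 also: channel opened by trigger with iodide after compound preincubation; score built on the fluorescence ratio of max minus min over baseline; more negative score means more quench and so TMEM16A activation or potentiation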
TMEM16A reconf: reconfirmed blocker of mouse TMEM16A calcium-activated chloride channel. HEK293 TMEM16A/YFP-H148Q, iodide quench fluorescence; ionomycin added to raise cell calcium. shares compounds with ANO1 block. 2,300 compounds, 39% hits. inhibition, % at 10 µM;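 active = mean duplicate percent inhibition, scaled so buffer wells are 0 and the reference blocker 100, over three buffer SD above buffer mean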
HEK293 Ca mobil: alters calcium mobilization in TMEM16A HEK293 cells, counter-screen; shares compounds with ANO1 block; TMEM16A/YFP HEK293, Fluo4 calcium mobilization; calcium response (% of ionomycin), % at 10 µM; 2,300 compounds, 2% hits;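 active = duplicate-averaged calcium signal over 20% of the ionomycin maximum, relative to buffer baseline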;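 also: each well's signal is peak minus trough fluorescence divided by its pre-addition baseline; 0% = buffer wells and 100% = ionomycin wells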
YFP-HEK293 quench: parental YFP-HEK293 iodide quench counter-screen activity; shares compounds with ANO1 block; ionomycin; YFP ratio F(max-min)/F0 at 10 µM; AID 652233; 2,300 tested, under 10 active;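 active = yellow fluorescent protein signal ratio exceeding the buffer control mean by over 5 SD of those controls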;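 also: ratio is mean of duplicate wells from kinetic YFP trace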
ClC-1 rat inh: blocks the rat ClC-1 voltage-dependent chloride channel; shares compounds with ANO1 block; CHO ClC-1-YFP, iodide influx fluorescence quench; iodide control reads 0, buffer control 100; 2,300 tested, under 10 active; ratio percent, % at 10 µM;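 active = duplicate-mean ratio percent above the mean of iodide-only control wells, which defines zero, plus 5 of their SD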;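 also: higher percent means stronger block of ClC-1 iodide influx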
* hit, by the source's call.

Screening COc1ccccc1CNC(=O)CSCc1cnn(-c2ccccc2)c1-n1cccc1 returned Jurkat NFkB inh -25, 697 NFkB inh -41, aSyn UTR inh 15, KLF5 inh -15, ANO1 block inactive and TMEM16A act inactive.
For CCOC(=O)c1c(-c2ccc(-c3ccccc3)cc2)csc1NC(=O)C1C2CCC(O2)C1C(=O)O (configuration not stated) the results were Jurkat NFkB inh -11, 697 NFkB inh 0, aSyn UTR inh -5, KLF5 inh -33, ANO1 block 100*, TMEM16A act inactive, TMEM16A reconf 70%*, HEK293 Ca mobil inactive, YFP-HEK293 quench -1.1 and ClC-1 rat inh -91.
N#CC1c2ccccc2C=CN1C(=O)c1ccccc1 (configuration not stated) was read as Jurkat NFkB inh 13, 697 NFkB inh 5, aSyn UTR inh 9, KLF5 inh -18, ANO1 block inactive and TMEM16A act inactive.
CCC(C)Sc1ccc([C@@H]2[C@H]3C(=O)N(CC)C(=O)[C@H]3[C@]3(C(=O)OC)CCCCN23)cc1 (some centres not stated) was read as Jurkat NFkB inh 8, 697 NFkB inh -10, ANO1 block inactive, TMEM16A act inactive, TMEM16A reconf 28%*, HEK293 Ca mobil inactive, YFP-HEK293 quench -0.71 and ClC-1 rat inh 13.
For CCN(CC(=O)NCc1cccs1)C(=O)c1ccc(S(=O)(=O)Nc2cccc(C)c2C)cc1 the results were Jurkat NFkB inh 20, 697 NFkB inh 4, aSyn UTR inh 11, KLF5 inh -30, ANO1 block inactive and TMEM16A act inactive.
`COc1ccccc1C(c1nnnn1CCc1ccccc1)N1CCCCCC1` (configuration not stated) gave Jurkat NFkB inh -9, 697 NFkB inh 14, aSyn UTR inh -12, KLF5 inh -14, ANO1 block 25*, TMEM16A act inactive, TMEM16A reconf 18%*, HEK293 Ca mobil inactive, YFP-HEK293 quench -1.1 and ClC-1 rat inh -3.
Screening COc1ccc(Cl)cc1NC(=O)CCN1C(=O)C2C3C=CC(C4CC34)C2C1=O (configuration not stated) returned Jurkat NFkB inh 10, 697 NFkB inh 7, aSyn UTR inh -27, KLF5 inh -17, ANO1 block inactive and TMEM16A act inactive.
COc1ccc(NC(=O)CCOc2ccccc2C)cc1S(=O)(=O)N1CCCCC1 was read as Jurkat NFkB inh 16, 697 NFkB inh -34, aSyn UTR inh 7, ANO1 block 25*, TMEM16A act inactive, TMEM16A reconf inactive, HEK293 Ca mobil inactive, YFP-HEK293 quench -0.95 and ClC-1 rat inh -6.
`COc1ccc(CNC(=O)CCc2c[nH]c3ccccc23)cc1` gave Jurkat NFkB inh -12, 697 NFkB inh -3, aSyn UTR inh -1, KLF5 inh 10, ANO1 block 100*, TMEM16A act inactive, TMEM16A reconf inactive, HEK293 Ca mobil inactive, YFP-HEK293 quench -1.1 and ClC-1 rat inh -10.
For O=C(Nc1ccc(Cl)c(S(=O)(=O)N2CCCCC2)c1)c1ccncc1 the results were Jurkat NFkB inh 14, 697 NFkB inh -57 and TMEM16A act inactive.
`Cc1cccc(N2CCN(C(=O)CCC(=O)N3CC(C)Oc4ccccc43)CC2)c1C` (configuration not stated) gave Jurkat NFkB inh 14, 697 NFkB inh -15, aSyn UTR inh 15, KLF5 inh -10, ANO1 block 25*, TMEM16A act inactive, TMEM16A reconf inactive, HEK293 Ca mobil inactive, YFP-HEK293 quench -0.95 and ClC-1 rat inh 0.
`CCC1SC2=NC(C)=C(C(=O)OCC(C)C)C(/C=C/c3ccccc3OC)N2C1=O` (configuration not stated) gave Jurkat NFkB inh 10, 697 NFkB inh 7, aSyn UTR inh -8, KLF5 inh 9, ANO1 block 100*, TMEM16A act inactive, TMEM16A reconf inactive, HEK293 Ca mobil inactive, YFP-HEK293 quench -1.1 and ClC-1 rat inh -16.
For CCCCCOC(=O)CSc1nnc(-c2cc(OC)c(OC)c(OC)c2)o1 the results were Jurkat NFkB inh 9, 697 NFkB inh 11, aSyn UTR inh 3, KLF5 inh 8, ANO1 block 25*, TMEM16A act inactive, TMEM16A reconf inactive, HEK293 Ca mobil inactive, YFP-HEK293 quench -1.1 and ClC-1 rat inh -9.
Screening COc1ccc(S(=O)(=O)Nc2cccc(NC(C)=O)c2)cc1 returned Jurkat NFkB inh 9, 697 NFkB inh 17, aSyn UTR inh 11, KLF5 inh -43, ANO1 block 25*, TMEM16A act inactive, TMEM16A reconf inactive, HEK293 Ca mobil inactive, YFP-HEK293 quench -0.84 and ClC-1 rat inh -3.
`Cc1cc(Nc2ccccc2)nc(NCc2ccccc2)n1` gave Jurkat NFkB inh 36, 697 NFkB inh -43, aSyn UTR inh 0, KLF5 inh -13, ANO1 block 100*, TMEM16A act inactive, TMEM16A reconf inactive, HEK293 Ca mobil inactive, YFP-HEK293 quench -1.1 and ClC-1 rat inh -24.
For CC(C)OCCCn1c(=NC(=O)c2ccncc2)c(C#N)cc2c(=O)n3ccccc3nc21 the results were Jurkat NFkB inh 19, 697 NFkB inh 16, aSyn UTR inh -15, KLF5 inh -43, ANO1 block 25*, TMEM16A act inactive, TMEM16A reconf inactive, HEK293 Ca mobil 28%*, YFP-HEK293 quench -1.1 and ClC-1 rat inh -14.
Screening CCC(C)N(C(=O)CN1C(=O)NC2(CCc3ccccc32)C1=O)C1CCS(=O)(=O)C1 (configuration not stated) returned Jurkat NFkB inh -11, 697 NFkB inh 12 and TMEM16A act inactive.
For CCOC(=O)C1=C(c2ccccc2)NC(=O)NC1c1ccc(O)c(OCC)c1 (configuration not stated) the results were Jurkat NFkB inh 9, 697 NFkB inh 8, aSyn UTR inh 8, KLF5 inh -23, ANO1 block inactive and TMEM16A act inactive.
C/C(=N\N=C1\NC(=O)C(CC(=O)Nc2ccc(C)c(Cl)c2)S1)C(C)(C)C (configuration not stated) was read as Jurkat NFkB inh 17, 697 NFkB inh -5, aSyn UTR inh -3, KLF5 inh 4, ANO1 block inactive and TMEM16A act inactive.
